PAX8 reporter – PAX8 transcriptional activity inhibition; 360,000 tested, 1.2% active; inhibition, % at 12.6 µM; RMG-I TPO-luciferase reporter, SteadyGlo, 24 h;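 active = mean replicate inhibition at least 60% with every replicate also reaching 60%; inconclusive = only one of the two criteria is met; inactive = mean below 60% and not all replicates reaching 60%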;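 note: luciferase light reporting Pax8 driven TPO promoter activity; plate controls were median of neutral control wells for no effect and mitoxantrone controls for full effect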
rRNA inh HTS – inhibitors of bacterial rRNA selective over humanized ribosomes; E. coli WT GFP vs humanized-ribosome RFP mutants, fluorescence, 24 h; stronger effect = lower value; DMSO median 0, no signal -100; GFP signal change (wild-type ribosome), % (no concentration beside the values); 350,000 tested, 1.6% active; AID 720706;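 active = significant combined selectivity score with lowered wild-type GFP, culture density cut under 30%, mutant RFP and density less affected; inactive = any of these conditions unmet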
EWS-Fli inh – blocks EWS/Fli oncoprotein-driven transcription. inhibition, % at 12.6 µM. A673 NR0B1-luciferase reporter, viability-normalised. AID 651661. 350,000 tested, 0.67% active;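 active = mean inhibition of at least 50% after viability correction, with every replicate also passing that limit; inconclusive = mean reaches 50% but only one of two replicates passes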;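 note: firefly luciferase signal divided by Alamar Blue viability fluorescence both relative to DMSO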
SIRT5 block – sirtuin-5 (human) deacylase inhibition; inhibition, % at 15 µM; 330,000 tested, 1.1% active; Q9NXA8; Purified SirT5, succinyl-peptide AMC, trypsin-coupled fluorescence; in the data active = inhibition above about 15%; inconclusive = no clear call, values can overlap the other calls
Target sequence (Q9NXA8 whole entry, looked up): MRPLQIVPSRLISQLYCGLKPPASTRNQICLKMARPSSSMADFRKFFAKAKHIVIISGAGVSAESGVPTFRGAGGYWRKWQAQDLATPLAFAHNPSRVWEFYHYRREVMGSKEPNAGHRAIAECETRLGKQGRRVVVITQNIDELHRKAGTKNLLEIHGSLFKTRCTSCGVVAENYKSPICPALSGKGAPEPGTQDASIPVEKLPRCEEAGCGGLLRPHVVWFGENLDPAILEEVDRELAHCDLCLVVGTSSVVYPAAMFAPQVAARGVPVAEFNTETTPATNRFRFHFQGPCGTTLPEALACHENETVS
LGR2 inh – inhibitors of bursicon-induced Drosophila LGR2 receptor cAMP signaling | HEK293 LGR2, CRE-luciferase, bursicon-stimulated, 4 h | AID 720647 | 380,000 tested, 0.35% active | inhibition, % at 9.99 µM;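 active = drop in luminescence signal, shown as inhibition above about 50% in the replicate tests, limit read from the data, passing the limit was not always enough; inconclusive = probably only some replicates passing the limit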;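 note: agonist challenge used bursicon conditioned medium at about half maximal strength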
PGC1a acetyl inh – lowers PGC1a acetylation signal in U2OS cells | AID 651687 | AlphaScreen anti-acetyl-lysine; with virally co-expressed GCN5 acetyltransferase | 350,000 tested, 0.17% active | inhibition, % at 15.6 µM;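 active = every replicate shows inhibition of at least 40%; inconclusive = mean inhibition at least 40% but some replicate below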;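 note: 0% = neutral control wells and 100% = positive control wells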
The depositor's hits bear a star; ? = inconclusive; . = no result given. Shown are actives, neighbours in structure and some others; about 3.4% of the full set was active somewhere.

SMILES	PAX8 reporter	rRNA inh HTS	EWS-Fli inh	SIRT5 block	LGR2 inh	PGC1a acetyl inh
CC(=O)NC1=NC(=O)/C(=C/c2cc(C)n(-c3ccc(NC(C)=O)cc3)c2C)S1	-73	-29*	-21	-2	4	2
O=S(=O)(Nc1nc2ccccc2nc1NCC1CCCO1)c1ccccc1 (stereo not given)	12	0	0	-3	-1	-5
N#CCCNC(=O)Cn1c(COc2ccc(Cl)cc2)nc2ccccc21	70*	6	-9	-4	-7	4
COc1ccc(C(=O)NNC(=O)c2ccc3ccccc3c2O)cc1	-16	-24*	13	-3	12	.
C[C@@H](O)C#Cc1cnc2c(c1)C(=O)N([C@@H](C)CO)C[C@H](C)[C@@H](CN(C)C(=O)Nc1ccc(F)cc1)O2	.	3	-5	0	18	14
O=C(NCc1cccc(F)c1)[C@H]1[C@H](CO)[C@H]2Cn3c(cccc3=O)[C@@H]1N2C(=O)c1cnccn1	0	3	12	4	0	.
Fc1cccc(/C=N/Nc2ccc3ccccc3n2)c1	-95	-24*	38	-1	41	0
C[C@H]1CN([C@@H](C)CO)C(=O)c2cccc(NC(=O)Nc3ccc(C(F)(F)F)cc3)c2O[C@@H]1CN(C)S(=O)(=O)c1ccc(F)cc1	3	1	3	13	-6	-2
O=C(C[C@H]1CC[C@@H]2[C@H](COC[C@H](O)CN2Cc2ccc3c(c2)OCO3)O1)Nc1ccc(-c2ccccc2)cc1	34	-3	13	10	21	-4
COc1cc(/C=N/NS(=O)(=O)c2ccc(C)c([N+](=O)[O-])c2)cc([N+](=O)[O-])c1O	1	-16	8	-2	10	3
C[C@H](CO)N1C[C@H](C)[C@@H](CN(C)S(=O)(=O)c2cccs2)Oc2ncc(/C=C/c3ccccc3)cc2C1=O	.	-10	12	4	13	17
CC(C)NC(=O)Nc1ccc2c(c1)C(=O)N([C@@H](C)CO)C[C@@H](C)[C@H](CN(C)Cc1ccccc1)O2	25	5	-14	-7	10	12
C[C@]12CCC(=O)C=C1CCC1C2CC[C@@]2(C)C1CCC21OCCO1 (stereo not given in full)	21	-54	5	-1	-18	-6
CN(C)Cc1c(O)ccc2c(=O)c(-c3ccccc3)c(C(F)(F)F)oc12	17	-32*	-11	2	1	.
COc1ccc(CCNc2ncnc3sccc23)cc1OC	77*	-19	2	-3	9	.
Cn1c(/N=C/c2ccc3c(c2)OCO3)nc2ccccc21	.	8	-2	1	-8	.
COc1ncnc2c1ncn2CCCN1CCN(c2ccccn2)CC1	-4	4	7	28*	0	.
COc1cccc(S(=O)(=O)N(C)C[C@@H]2Oc3ncc(-c4cccc(C(F)(F)F)c4)cc3C(=O)N([C@H](C)CO)C[C@@H]2C)c1	32	-3	10	20*	14	-1
COc1ccc(CN(C)C[C@@H]2Oc3ccc(NC(=O)Nc4ccc(OC)cc4)cc3C(=O)N([C@@H](C)CO)C[C@H]2C)cc1	-18	0	-5	19*	3	.
Cc1cccc(-c2ccc([C@@H]3[C@@H](CO)N4C(=O)CN(C(=O)c5cnccn5)C[C@@H]34)cc2)c1	.	3	.	.	.	.
COc1cc(/C=N/NC(=S)NC2CC3CCC2C3)ccc1O (stereo not given)	-64	-26*	6	2	-37	7
COc1cc2c(cc1OC)C(C)N(C(=O)c1cc(C)on1)CC2 (stereo not given)	41	10	53*	-5	-7	4
CN(C(=O)c1cccc(NC(=O)Cc2ccc(NC(=O)C3CCN(C(=O)C4CCCC4)CC3)cc2)c1)C1CCC1	-2	-2	-4	-6	8	3
O=C(C1CCOCC1)N1C[C@@H]2N[C@H](C1)C2c1ccc(-c2ccccc2F)cc1 (stereo not given in full)	-1	-1	9	.	10	-6
COc1ccc2c3c([nH]c2c1)[C@H](CO)N(C(=O)C1CCCC1)CC31CCN(Cc2nccs2)CC1	-6	-3	-5	3	8	.
SMILES	PAX8 reporter	rRNA inh HTS	EWS-Fli inh	SIRT5 block	LGR2 inh	PGC1a acetyl inh
CC(=O)N(C)C[C@H]1Oc2ncc(-c3cccc(F)c3)cc2C(=O)N([C@H](C)CO)C[C@@H]1C	.	0	-12	5	-11	-2
COCCn1nnnc1C(c1cc2cc(OC)ccc2[nH]c1=O)N1CCC(Cc2ccccc2)CC1 (stereo not given)	.	5	15	17*	3	16
C[C@H](CO)N1C[C@H](C)[C@H](CN(C)Cc2ccc(-c3ccccc3)cc2)Oc2ccc(NS(=O)(=O)c3ccc(F)cc3)cc2CC1=O	113*	7	-14	.	-5	-6
COc1cccc(CNC(=O)C[C@H]2C=C[C@@H](NC(C)=O)[C@H](CO)O2)c1	0	1	1	-4	11	-2
C[C@@H]1CN([C@@H](C)CO)S(=O)(=O)c2ccc(C#CC3CCCC3)cc2O[C@H]1CN(C)C(=O)Cc1ccccc1	57	0	-12	2	30	16
COC1=CC(=O)c2nc(Cl)ccc2C1=O	107*	5	40	3	80*	.
C=C1SC(Nc2c(C)cc(C)cc2C)=NC12CCCCC2	1	-50*	7	0	16	1
Cc1ccc(S(=O)(=O)Nc2ccccc2C(=O)NCC2CCCO2)cc1 (stereo not given)	-12	-2	.	-1	-7	.
